Reference: PubChem BioAssay (NCATS)
Active and inactive are the calls of the source. The call rests on the fitted dose curve.

Details: Ebola virus entry assay, blue channel fluorescence

SMILES	outcome	AC50
CN/C(=C\[N+](=O)[O-])NCCSCc1csc(CN(C)C)n1	inactive	–
CCCCC[C@H](O)/C=C/[C@@H]1[C@H]2C/C(=C/CCCC(=O)O)O[C@H]2C[C@H]1O	inactive	–
COCC1=C(C(=O)OC(C)OC(=O)OC(C)C)N2C(=O)[C@@H](NC(=O)/C(=N\OC)c3csc(N)n3)[C@H]2SC1 (some centres undefined)	inactive	–
N#Cc1ccc(C(c2ccc(C#N)cc2)n2cncn2)cc1	inactive	–
C=CC1=C(C(=O)O)N2C(=O)[C@@H](NC(=O)/C(=N\O)c3csc(N)n3)[C@H]2SC1 (stereo in doubt)	inactive	–
CN1C(=O)C(O)N=C(c2ccccc2)c2cc(Cl)ccc21 (centres undefined)	inactive	–
C[C@@H]1O[C@@H](O[C@H]2CC[C@@]3(C)[C@H](CC[C@@H]4[C@H]3C[C@@H](O)[C@]3(C)[C@@H](C5=CC(=O)OC5)CC[C@]43O)C2)C[C@H](O)[C@@H]1O[C@H]1C[C@H](O)[C@H](O[C@H]2C[C@H](O)[C@@H](O)[C@@H](C)O2)[C@H](C)O1 (stereo in doubt)	–	1 µM (active)
CC(C)CN(C[C@@H](O)[C@H](Cc1ccccc1)NC(=O)O[C@H]1CO[C@H]2OCC[C@H]21)S(=O)(=O)c1ccc(N)cc1	inactive	–
S=P(N1CC1)(N1CC1)N1CC1	inactive	–
CC(C)(C)NC[C@H](O)COc1ccccc1C1CCCC1	–	4.47 µM (active)
CC(CCc1ccc(O)cc1)NCCc1ccc(O)c(O)c1 (centres undefined)	inactive	–
Clc1ccc2c(c1)C(c1ccccc1)=NCc1nncn1-2	inactive	–
C[C@@H]1[C@H](O)[C@@H](C)/C=C/C=C\C=C\C=C\C=C\C=C\C=C\[C@H](O[C@@H]2O[C@H](C)[C@@H](O)[C@H](N)[C@@H]2O)C[C@@H]2O[C@](O)(C[C@@H](O)C[C@@H](O)[C@H](O)CC[C@@H](O)C[C@@H](O)CC(=O)O[C@H]1C)C[C@H](O)[C@H]2C(=O)O (stereo in doubt)	inactive	–
CNCCC=C1c2ccccc2CCc2ccccc21	–	8.91 µM (active)
COC(=O)C(c1ccccc1)C1CCCCN1 (centres undefined)	inactive	–
CC1(C)S[C@@H]2[C@H](NC(=O)[C@H](N)c3ccc(O)cc3)C(=O)N2[C@H]1C(=O)O	inactive	–
OC[C@H]1O[C@@H](n2cnc3c2NC=NC[C@H]3O)C[C@@H]1O	inactive	–
CSCC[C@H](NC(=O)[C@H](Cc1ccc(OS(=O)(=O)O)cc1)NC(=O)[C@@H](N)CC(=O)O)C(=O)NCC(=O)N[C@@H](Cc1c[nH]c2ccccc12)C(=O)N[C@@H](CCSC)C(=O)N[C@@H](CC(=O)O)C(=O)N[C@@H](Cc1ccccc1)C(N)=O	inactive	–
C=CC[C@@H]1C=C(C)C[C@H](C)C[C@H](OC)[C@H]2O[C@@](O)(C(=O)C(=O)N3CCCC[C@H]3C(=O)O[C@H](C(C)=C[C@@H]3CC[C@H](O)[C@H](OC)C3)[C@@H](C)[C@@H](O)CC1=O)[C@@H](C)C[C@@H]2OC	inactive	–
COc1cc(C)c(/C=C/C(C)=C/C=C/C(C)=C/C(=O)O)c(C)c1C	inactive	–

SMILES	outcome	AC50
C[C@]1(O)CC[C@H]2[C@@H]3CCC4=CC(=O)CC[C@]4(C)[C@@]3(F)[C@@H](O)C[C@@]21C	inactive	–
CN1[C@@H]2CCC[C@@H]1CC(NC(=O)c1nn(C)c3ccccc13)C2 (some centres undefined)	inactive	–
CC(CCc1ccccc1)NCC(O)c1ccc(O)c(C(N)=O)c1 (centres undefined)	inactive	–
COc1cc([C@@H]2c3cc4c(cc3[C@@H](O[C@@H]3O[C@@H]5CO[C@@H](C)O[C@H]5[C@H](O)[C@H]3O)[C@H]3COC(=O)[C@H]23)OCO4)cc(OC)c1O	inactive	–
CCC[C@@H]1C[C@@H](C(=O)N[C@@H]([C@H]2O[C@H](SC)[C@H](O)[C@@H](O)[C@H]2O)[C@H](C)Cl)N(C)C1	inactive	–
CCCCC(C)(O)C/C=C/[C@H]1[C@H](O)CC(=O)[C@@H]1CCCCCCC(=O)OC (some centres undefined)	inactive	–
NC(=O)[C@@H]1CCCN1C(=O)[C@H](Cc1cnc[nH]1)NC(=O)[C@@H]1CCC(=O)N1	inactive	–
CO[C@H]1C=CO[C@@]2(C)Oc3c(C)c(O)c4c(O)c(c5c(nc6cc(C)ccn65)c4c3C2=O)NC(=O)/C(C)=C\C=C[C@H](C)[C@H](O)[C@@H](C)[C@@H](O)[C@@H](C)[C@H](OC(C)=O)[C@@H]1C	inactive	–
CN[C@H](CC(C)C)C(=O)N[C@H]1C(=O)N[C@@H](CC(N)=O)C(=O)N[C@H]2C(=O)N[C@H]3C(=O)N[C@H](C(=O)N[C@@H](C(=O)O)c4cc(O)cc(O)c4-c4cc3ccc4O)[C@H](O)c3ccc(c(Cl)c3)Oc3cc2cc(c3O[C@@H]2O[C@H](CO)[C@@H](O)[C@H](O)[C@H]2O[C@H]2C[C@](C)(N)C(O)[C@H](C)O2)Oc2ccc(cc2Cl)[C@H]1O (some centres undefined)	inactive	–
CC(C)(S)[C@@H](N)C(=O)O	inactive	–
NC(=O)CC[C@@H]1NC(=O)[C@H](Cc2ccccc2)NC(=O)[C@H](Cc2ccc(O)cc2)NC(=O)CCSSC[C@@H](C(=O)N2CCC[C@H]2C(=O)N[C@@H](CCCN=C(N)N)C(=O)NCC(N)=O)NC(=O)[C@H](CC(N)=O)NC1=O	inactive	–
Cn1nnc2c(C(N)=O)ncn2c1=O	inactive	–
CN1CCN(C(c2ccccc2)c2ccc(Cl)cc2)CC1 (centres undefined)	–	12.6 µM (active)
CN[C@@H]1[C@H](O[C@H]2[C@H](O[C@H]3[C@H](O)[C@@H](O)[C@H](N=C(N)N)[C@@H](O)[C@@H]3N=C(N)N)O[C@@H](C)[C@]2(O)C=O)O[C@@H](CO)[C@H](O)[C@H]1O	inactive	–
O=C(N[C@H](CO)[C@H](O)c1ccc([N+](=O)[O-])cc1)C(Cl)Cl	inactive	–
CC(C)CN(C[C@@H](OP(=O)(O)O)[C@H](Cc1ccccc1)NC(=O)O[C@H]1CCOC1)S(=O)(=O)c1ccc(N)cc1	inactive	–
CN(C)CCOc1ccc(/C(=C(/CCCl)c2ccccc2)c2ccccc2)cc1	–	4.47 µM (active)
CC(C)(C)NC(=O)[C@@H]1C[C@@H]2CCCC[C@@H]2CN1C[C@@H](O)[C@H](Cc1ccccc1)NC(=O)[C@H](CC(N)=O)NC(=O)c1ccc2ccccc2n1	inactive	–
COc1cccc2c1C(=O)c1c(O)c3c(c(O)c1C2=O)C[C@@](O)(C(=O)CO)C[C@@H]3O[C@H]1C[C@H](N)[C@@H](O)[C@H](C)O1	–	7.94 µM (active)
